Experimental data published in the supplement of paper PMC11732987, “Enantioselective OTUD7B fragment discovery through chemoproteomics screening and high-throughput optimisation” (Communications Chemistry, 2025).

How the values were obtained:
Assay in all cases: log2 ratio of Biotin-Ahx-Ub-VS probe labelling (fragment/DMSO); higher = less target engagement (more negative = stronger competition), active = hit call of the paper (q ≤ 0.05, log2 ratio ≤ -1)
Conditions in all cases: compound concentration: 200 uM; treatment time: 3 h
[1] = target: USP34 (UniProt Q70CQ2)
How it was run: (§1)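 Each value is an average log2 ratio of fragment to vehicle, tested by unpaired t-test. The underlying Spectronaut label-free quantities were global-median-normalised, and only proteins with ≥2 unique peptides were included. Triplicate HEK293T lysate samples (495 µg) were exposed to fragment at 200 µM or vehicle for 3 h, then to Biotin-Ahx-Ub-VS at 0.5 µM final for 1 h, before NeutrAvidin enrichment of labelled DUBs, LysC and trypsin digestion, and diaPASEF LC-MS/MS.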

[2] = target: T1, USP36 (UniProt Q9P275)
T1 sequence (whole entry): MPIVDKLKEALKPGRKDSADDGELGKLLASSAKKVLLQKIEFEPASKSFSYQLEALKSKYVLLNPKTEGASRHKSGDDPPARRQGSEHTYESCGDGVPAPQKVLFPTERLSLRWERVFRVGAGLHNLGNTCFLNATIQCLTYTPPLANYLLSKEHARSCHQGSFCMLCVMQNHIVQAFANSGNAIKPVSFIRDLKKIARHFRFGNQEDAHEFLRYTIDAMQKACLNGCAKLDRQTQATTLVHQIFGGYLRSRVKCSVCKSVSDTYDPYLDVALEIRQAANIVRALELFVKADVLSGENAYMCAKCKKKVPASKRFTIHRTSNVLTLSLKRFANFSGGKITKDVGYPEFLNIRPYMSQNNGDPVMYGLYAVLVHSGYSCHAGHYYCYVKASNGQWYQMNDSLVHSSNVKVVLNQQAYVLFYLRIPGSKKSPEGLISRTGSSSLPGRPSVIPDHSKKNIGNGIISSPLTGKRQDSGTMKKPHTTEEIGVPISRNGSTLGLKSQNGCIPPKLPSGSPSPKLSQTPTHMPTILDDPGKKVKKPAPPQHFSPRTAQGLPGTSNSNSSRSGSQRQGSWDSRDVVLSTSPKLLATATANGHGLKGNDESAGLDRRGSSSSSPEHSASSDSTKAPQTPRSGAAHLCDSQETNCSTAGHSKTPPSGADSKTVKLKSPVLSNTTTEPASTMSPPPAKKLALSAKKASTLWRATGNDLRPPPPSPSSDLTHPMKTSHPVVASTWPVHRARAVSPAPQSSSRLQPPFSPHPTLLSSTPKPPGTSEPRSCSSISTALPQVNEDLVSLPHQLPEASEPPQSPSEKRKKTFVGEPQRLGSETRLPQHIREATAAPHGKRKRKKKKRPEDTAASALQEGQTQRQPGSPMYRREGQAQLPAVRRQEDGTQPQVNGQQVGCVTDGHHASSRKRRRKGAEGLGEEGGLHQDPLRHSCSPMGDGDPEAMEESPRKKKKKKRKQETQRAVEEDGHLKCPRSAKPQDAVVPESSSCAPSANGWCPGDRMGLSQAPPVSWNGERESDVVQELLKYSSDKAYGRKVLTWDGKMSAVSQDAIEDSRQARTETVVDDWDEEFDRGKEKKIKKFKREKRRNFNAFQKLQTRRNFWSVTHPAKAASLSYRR
How it was run: as §1

[3] = target: T2, USP38 (UniProt Q8NB14)
T2 sequence (whole entry): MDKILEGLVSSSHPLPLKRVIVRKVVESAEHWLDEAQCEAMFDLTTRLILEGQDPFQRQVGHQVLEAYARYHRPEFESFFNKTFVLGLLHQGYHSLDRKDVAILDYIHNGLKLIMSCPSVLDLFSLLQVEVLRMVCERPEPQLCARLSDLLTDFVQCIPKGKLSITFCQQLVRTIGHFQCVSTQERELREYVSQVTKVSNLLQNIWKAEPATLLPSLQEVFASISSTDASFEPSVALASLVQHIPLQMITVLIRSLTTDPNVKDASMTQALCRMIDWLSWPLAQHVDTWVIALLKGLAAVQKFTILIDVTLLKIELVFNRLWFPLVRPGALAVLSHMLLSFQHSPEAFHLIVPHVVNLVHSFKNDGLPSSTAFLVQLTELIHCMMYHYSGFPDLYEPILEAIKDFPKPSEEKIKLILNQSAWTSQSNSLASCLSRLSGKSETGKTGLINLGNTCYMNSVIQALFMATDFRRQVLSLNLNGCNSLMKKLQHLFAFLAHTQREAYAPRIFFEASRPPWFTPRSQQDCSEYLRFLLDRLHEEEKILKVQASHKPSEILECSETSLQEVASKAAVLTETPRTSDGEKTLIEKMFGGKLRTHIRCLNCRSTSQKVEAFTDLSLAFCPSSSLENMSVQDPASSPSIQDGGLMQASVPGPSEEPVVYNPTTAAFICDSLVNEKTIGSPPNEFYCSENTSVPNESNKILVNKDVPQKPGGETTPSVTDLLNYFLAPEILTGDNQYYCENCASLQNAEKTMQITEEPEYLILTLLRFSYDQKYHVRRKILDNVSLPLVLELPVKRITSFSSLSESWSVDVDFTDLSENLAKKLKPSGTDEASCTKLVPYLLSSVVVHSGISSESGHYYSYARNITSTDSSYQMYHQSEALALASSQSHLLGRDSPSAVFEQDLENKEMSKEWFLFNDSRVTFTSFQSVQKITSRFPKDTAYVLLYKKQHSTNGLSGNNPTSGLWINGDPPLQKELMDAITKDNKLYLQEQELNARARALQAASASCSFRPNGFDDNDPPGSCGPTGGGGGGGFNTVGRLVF
How it was run: as §1

[4] = target: T3, USP39 (UniProt Q53GS9)
T3 sequence (whole entry): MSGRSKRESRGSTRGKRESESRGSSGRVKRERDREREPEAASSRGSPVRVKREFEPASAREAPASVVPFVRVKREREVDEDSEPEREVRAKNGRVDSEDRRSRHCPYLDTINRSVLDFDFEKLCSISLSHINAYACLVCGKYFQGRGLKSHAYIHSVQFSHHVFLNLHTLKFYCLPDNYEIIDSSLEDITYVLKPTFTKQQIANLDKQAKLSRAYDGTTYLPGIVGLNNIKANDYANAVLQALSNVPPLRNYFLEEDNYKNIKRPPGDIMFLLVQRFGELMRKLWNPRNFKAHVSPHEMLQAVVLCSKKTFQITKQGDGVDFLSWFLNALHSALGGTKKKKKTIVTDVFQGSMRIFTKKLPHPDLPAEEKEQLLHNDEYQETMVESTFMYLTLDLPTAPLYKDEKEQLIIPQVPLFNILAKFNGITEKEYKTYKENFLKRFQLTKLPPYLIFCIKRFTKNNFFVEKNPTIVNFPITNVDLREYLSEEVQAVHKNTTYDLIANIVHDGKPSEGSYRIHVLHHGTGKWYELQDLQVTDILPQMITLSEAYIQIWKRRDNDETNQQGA
How it was run: as §1

[5] = target: T4, USP4 (UniProt Q13107)
T4 sequence (whole entry): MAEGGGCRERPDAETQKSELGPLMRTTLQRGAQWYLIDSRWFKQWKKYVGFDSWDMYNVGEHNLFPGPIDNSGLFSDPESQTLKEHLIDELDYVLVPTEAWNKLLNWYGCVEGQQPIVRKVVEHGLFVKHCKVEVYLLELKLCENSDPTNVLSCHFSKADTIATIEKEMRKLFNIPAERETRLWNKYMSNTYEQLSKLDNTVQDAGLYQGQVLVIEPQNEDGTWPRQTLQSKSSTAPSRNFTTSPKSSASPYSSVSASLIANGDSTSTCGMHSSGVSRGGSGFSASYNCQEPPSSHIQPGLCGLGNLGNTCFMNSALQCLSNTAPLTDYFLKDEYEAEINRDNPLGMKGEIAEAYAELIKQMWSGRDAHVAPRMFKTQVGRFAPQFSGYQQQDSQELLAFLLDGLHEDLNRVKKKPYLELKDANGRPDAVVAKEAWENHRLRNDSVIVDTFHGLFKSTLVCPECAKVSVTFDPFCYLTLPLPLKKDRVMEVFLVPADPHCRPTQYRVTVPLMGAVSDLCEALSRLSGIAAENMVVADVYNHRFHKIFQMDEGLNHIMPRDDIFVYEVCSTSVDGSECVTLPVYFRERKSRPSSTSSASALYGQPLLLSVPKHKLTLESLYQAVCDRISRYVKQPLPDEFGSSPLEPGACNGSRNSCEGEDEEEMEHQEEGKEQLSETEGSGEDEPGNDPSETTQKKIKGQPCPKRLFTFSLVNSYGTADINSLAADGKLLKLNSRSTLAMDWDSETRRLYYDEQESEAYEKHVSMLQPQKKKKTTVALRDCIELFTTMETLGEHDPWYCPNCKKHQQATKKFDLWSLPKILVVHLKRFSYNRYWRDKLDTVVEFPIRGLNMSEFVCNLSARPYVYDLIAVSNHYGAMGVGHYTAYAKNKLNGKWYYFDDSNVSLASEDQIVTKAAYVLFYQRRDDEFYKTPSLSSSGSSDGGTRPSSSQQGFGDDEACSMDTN
How it was run: as §1

Measured: log2 ratio of Biotin-Ahx-Ub-VS probe labelling

Chain of USP34 (Q70CQ2 whole entry, the tested form may be a part): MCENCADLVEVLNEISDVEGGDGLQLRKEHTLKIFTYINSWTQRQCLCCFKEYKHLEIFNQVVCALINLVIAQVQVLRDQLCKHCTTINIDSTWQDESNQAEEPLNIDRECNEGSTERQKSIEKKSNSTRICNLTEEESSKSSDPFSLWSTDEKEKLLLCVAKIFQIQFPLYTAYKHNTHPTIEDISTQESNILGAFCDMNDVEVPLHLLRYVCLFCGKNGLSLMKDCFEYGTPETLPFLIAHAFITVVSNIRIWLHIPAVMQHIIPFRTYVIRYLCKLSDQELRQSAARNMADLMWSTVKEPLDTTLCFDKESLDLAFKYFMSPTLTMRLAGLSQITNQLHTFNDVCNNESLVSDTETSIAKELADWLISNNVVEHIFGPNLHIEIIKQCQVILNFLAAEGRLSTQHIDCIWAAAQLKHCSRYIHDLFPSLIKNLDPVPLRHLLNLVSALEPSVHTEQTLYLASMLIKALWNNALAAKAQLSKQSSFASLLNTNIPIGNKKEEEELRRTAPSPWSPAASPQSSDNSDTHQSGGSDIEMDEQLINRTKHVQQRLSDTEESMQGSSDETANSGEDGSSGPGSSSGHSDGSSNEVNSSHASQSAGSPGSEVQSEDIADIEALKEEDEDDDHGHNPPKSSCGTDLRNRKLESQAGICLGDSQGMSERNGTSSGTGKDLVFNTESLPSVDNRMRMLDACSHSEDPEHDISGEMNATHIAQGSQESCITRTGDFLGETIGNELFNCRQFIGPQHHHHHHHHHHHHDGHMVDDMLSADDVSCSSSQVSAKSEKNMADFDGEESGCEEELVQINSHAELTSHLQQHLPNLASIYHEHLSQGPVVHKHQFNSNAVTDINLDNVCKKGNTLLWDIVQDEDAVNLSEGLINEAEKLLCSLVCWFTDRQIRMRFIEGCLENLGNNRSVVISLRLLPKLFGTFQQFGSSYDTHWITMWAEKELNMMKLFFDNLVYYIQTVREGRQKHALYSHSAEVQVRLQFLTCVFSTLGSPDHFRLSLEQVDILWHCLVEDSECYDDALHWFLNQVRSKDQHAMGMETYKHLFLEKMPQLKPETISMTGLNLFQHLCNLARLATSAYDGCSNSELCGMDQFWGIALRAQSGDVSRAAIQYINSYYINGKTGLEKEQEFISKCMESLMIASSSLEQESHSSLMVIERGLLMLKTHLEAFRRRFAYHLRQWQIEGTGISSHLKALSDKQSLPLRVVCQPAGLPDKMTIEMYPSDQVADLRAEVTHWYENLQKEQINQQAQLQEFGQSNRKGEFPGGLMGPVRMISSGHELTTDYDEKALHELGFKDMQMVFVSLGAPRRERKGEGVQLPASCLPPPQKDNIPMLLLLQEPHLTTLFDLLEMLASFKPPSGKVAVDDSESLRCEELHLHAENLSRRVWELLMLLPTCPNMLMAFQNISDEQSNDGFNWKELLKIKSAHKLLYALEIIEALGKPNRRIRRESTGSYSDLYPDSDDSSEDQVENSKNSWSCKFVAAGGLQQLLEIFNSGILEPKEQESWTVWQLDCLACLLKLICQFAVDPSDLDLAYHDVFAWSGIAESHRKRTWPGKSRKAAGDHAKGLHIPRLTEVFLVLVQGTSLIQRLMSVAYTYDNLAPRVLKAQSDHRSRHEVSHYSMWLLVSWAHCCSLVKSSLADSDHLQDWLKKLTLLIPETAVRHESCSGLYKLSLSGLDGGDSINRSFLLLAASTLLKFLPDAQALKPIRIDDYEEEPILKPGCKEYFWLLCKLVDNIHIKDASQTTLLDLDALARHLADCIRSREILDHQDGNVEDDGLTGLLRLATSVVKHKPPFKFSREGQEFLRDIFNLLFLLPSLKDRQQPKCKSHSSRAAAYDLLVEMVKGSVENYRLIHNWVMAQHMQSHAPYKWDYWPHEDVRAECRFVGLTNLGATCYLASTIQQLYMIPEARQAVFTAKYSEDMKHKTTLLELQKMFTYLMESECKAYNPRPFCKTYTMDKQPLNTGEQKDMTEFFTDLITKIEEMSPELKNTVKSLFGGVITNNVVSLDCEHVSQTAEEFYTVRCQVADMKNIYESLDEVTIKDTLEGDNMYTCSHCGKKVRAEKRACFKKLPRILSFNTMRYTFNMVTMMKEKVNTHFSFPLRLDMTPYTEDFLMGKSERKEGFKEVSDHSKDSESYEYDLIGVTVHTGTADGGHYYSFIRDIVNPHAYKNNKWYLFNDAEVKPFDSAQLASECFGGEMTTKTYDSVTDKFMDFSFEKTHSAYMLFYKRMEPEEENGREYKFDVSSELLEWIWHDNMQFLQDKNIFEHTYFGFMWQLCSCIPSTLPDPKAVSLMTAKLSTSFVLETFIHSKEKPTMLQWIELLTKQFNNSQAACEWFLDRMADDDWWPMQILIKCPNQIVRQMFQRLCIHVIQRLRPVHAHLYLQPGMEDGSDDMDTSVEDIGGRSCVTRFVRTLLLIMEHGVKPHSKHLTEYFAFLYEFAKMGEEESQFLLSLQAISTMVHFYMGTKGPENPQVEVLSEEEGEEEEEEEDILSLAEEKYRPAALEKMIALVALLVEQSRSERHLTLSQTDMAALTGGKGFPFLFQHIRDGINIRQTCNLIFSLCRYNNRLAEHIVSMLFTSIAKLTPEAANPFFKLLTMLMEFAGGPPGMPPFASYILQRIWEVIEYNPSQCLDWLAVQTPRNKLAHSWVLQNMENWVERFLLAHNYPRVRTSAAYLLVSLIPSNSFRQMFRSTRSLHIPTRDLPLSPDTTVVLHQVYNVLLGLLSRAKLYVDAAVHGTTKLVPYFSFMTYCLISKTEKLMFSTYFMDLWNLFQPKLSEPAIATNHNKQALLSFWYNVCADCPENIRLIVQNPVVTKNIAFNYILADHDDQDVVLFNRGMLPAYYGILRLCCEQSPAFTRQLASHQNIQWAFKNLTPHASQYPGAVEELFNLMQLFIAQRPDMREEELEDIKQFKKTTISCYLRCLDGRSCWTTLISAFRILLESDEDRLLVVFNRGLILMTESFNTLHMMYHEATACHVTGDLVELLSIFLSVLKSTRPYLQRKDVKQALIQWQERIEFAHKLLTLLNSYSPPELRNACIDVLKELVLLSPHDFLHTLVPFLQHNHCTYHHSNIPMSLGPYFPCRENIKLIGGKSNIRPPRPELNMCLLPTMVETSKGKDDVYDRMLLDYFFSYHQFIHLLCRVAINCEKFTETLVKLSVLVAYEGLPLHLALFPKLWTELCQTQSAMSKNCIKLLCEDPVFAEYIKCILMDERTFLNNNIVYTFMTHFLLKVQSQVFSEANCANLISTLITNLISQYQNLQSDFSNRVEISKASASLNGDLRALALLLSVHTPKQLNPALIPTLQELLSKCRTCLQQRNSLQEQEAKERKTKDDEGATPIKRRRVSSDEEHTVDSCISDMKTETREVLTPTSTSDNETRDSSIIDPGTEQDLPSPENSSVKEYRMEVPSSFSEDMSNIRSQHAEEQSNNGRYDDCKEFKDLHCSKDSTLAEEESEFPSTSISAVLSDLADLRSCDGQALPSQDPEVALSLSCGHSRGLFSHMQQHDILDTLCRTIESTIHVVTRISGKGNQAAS

Cl.O=C(CCl)NCc1cc2c(nc1O)CCCC2
inactive: [1] -0.103 | [2] -0.408 | [3] -0.0702 | [4] -0.212 | [5] -0.0856
